Here are results for 5 compounds from PubChem BioAssay (NCATS).

“And” between values parts separate entries of the source, which are not always exact repeats. Equal values may be shown once. Unmarked numbers belong to inactive results. Records with an inconclusive call do not appear. The source made the active and inactive calls. Calls follow the shape of the dose curve; as a rule, active = well fitted curve in the direction sought with a large enough effect; inconclusive = small, poorly fitted or top-dose-only effect, or another doubt; inactive = no such curve, though single readings can be large; an effect the other way counts as inactive or inconclusive.

The nature of assay [1]: Primary qHTS for inhibitors of nuclear receptor binding SET domain protein 2 (NSD2) in an isogenic RCH-ACV NSD2 p.E1099K mutant (9B) (AID 1645876). Also: nearly all actives have a fitted effect of over 70% in size. Also: potency is read from the fitted curve at half-maximal effect. Background: Quantitative high-throughput screening tests each substance at several concentrations.
Assay [2] concerns the target Glutathione peroxidase 1 (Homo sapiens) (UniProt P07203). Put plainly: Primary qHTS Assay for Inhibitors of Recombinant Selenoprotein Glutathione Peroxidase 1 (GPX1) (AID 1845191). Also: nearly all actives have a fitted effect of over 65% in size. As to activity, negative = inhibition: % is scaled to controls: 0 for no effect and ±100 for the full control effect. An outline of the steps: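 Recombinant GPX1 (10 nM final) was preincubated with compound for 30 min at room temperature, then reacted with 1 mM GSH, 0.5 mM CHP, 0.5 mM NADPH and 100 nM glutathione reductase; NADPH fluorescence (340/450 nm) was read at 0 and 15 min.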

Assay [3] has as its target Phospholipid hydroperoxide glutathione peroxidase GPX4 (Homo sapiens) (UniProt P36969). The experiment in a line: Primary qHTS Assay for Inhibitors of Recombinant Selenoprotein Glutathione Peroxidase 4 (GPX4) (AID 1845192). Also: nearly all actives have a fitted effect of over 65% in size. As to activity change, negative = inhibition: % is scaled to controls: 0 for no effect and ±100 for the full control effect. An outline of the steps: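 GR-coupled readout: 100 nM GR, 1 mM GSH, 0.5 mM NADPH; NADPH fluorescence (ex 340/em 450 nm) read at t=0 and after 15 min RT. GPX4 200 nM, preincubated 30 min with compound; substrate 0.5 mM CHP.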

Assay [4] concerns the target Luciferin 4-monooxygenase (Photinus pyralis) (UniProt P08659). Put plainly: Primary firefly luciferase (FLuc) qHTS assay for identification of artifact compounds. (AID 1845220). Also: nearly all actives have a fitted effect of over 60% in size.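 As to activity change, negative = inhibition: plate controls were DMSO vehicle for no effect and no enzyme for full effect.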 The note with it: outcome: dose series up to 54.1 µM unless noted. An outline of the steps:
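qHTS, 15 min compound preincubation with substrate (10 uM luciferin, 10 uM ATP) at RT, then 10 nM FLuc; 5 min; luminescence; % inhibition vs no-enzyme/DMSO controls, 4-parameter Hill fit.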

The test system of assay [5] is Nanoluciferase (engineered Oplophorus gracilirostris luciferase). Put plainly: Primary Nanoluciferase (NLuc) qHTS assay for identification of artifact compounds. (AID 1845222).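 Also: 0% = DMSO and -100% = no enzyme.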 An outline of the steps:
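Luminescence read-out of secreted NLuc in S16 cell conditioned medium (1:55); compounds tested with 15 min RT preincubation, then Nano-Glo substrate 1:100, 5 min. % inhibition vs no-enzyme and DMSO controls, 4-parameter Hill fit.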

In a further assay the test system is CRL-7250. The experiment in a line: Cytotoxic Profiling of Annotated Libraries Using Quantitative High-Throughput Screening (AID 1296008). Also: nearly all actives have a fitted effect of over 60% in size. Also: potency is read from the fitted curve at half-maximal effect. The note with it: Five cell lines viability, CellTiter-Glo ATP luminescence, 48-72 h; max response: active compounds read low. An outline of the steps: (§1)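 Compounds were pin-transferred onto cells and incubated 48 or 72 hr at 37 degree Celsius, 95% humidity. CellTiter-Glo was added, plates sat 10 min at room temperature, then ATP-coupled luminescence was imaged as the viability read-out.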

For the next assay, the system named is HEK293. The description is as above. The note with it: Five cell lines viability, CellTiter-Glo ATP luminescence, 48-72 h; max response: active compounds read low. An outline of the steps: as §1
In another assay the test system is HaCat. The description is as above. Conditions: Five cell lines viability, CellTiter-Glo ATP luminescence, 48-72 h; max response: active compounds read low. An outline of the steps:
as §1

In a further assay the test system is NIH3T3. The description is as above. The note with it: Five cell lines viability, CellTiter-Glo ATP luminescence, 48-72 h; max response: active compounds read low. An outline of the steps:
as §1
Background: In ATP-based viability assays light output follows the ATP content of the culture.

The test system of a further assay is Hek293T. Put plainly: Primary qHTS to identify gynecologic anti-cancer compounds using libraries of approved drugs and bioactive compounds (AID 1345084). Also: nearly all actives have a fitted effect of over 55% in size. Also: potency is read from the fitted curve at half-maximal effect. As to activity change, negative = cytotoxicity: % is scaled to controls: 0 for no effect and ±100 for the full control effect. The note with it: Gynecologic cancer cell panel viability, ATPlite luminescence, 48 h, control line for the selectivity index; series mostly up to 57.5 µM. An outline of the steps:
(§2)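 Cell viability after 48 h drug treatment, ATPlite luminescence readout; five doses.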

In the next assay the test system is PA-1. The assay is described as above. Conditions: Gynecologic cancer cell panel viability, ATPlite luminescence, 48 h; series mostly up to 57.5 µM. An outline of the steps:
as §2

The next assay concerns Tov-21-G. The assay is described as above. Conditions: Gynecologic cancer cell panel viability, ATPlite luminescence, 48 h; series mostly up to 57.5 µM. An outline of the steps: as §2
The subject of a further assay is Tov112D. Described as above. The note with it: Gynecologic cancer cell panel viability, ATPlite luminescence, 48 h; series mostly up to 57.5 µM. An outline of the steps:
as §2

The test system of assay [6] is Zika virus NS2B-NS3 protease (linked construct). Put plainly: Primary screen NINDS Rhodamine qHTS for Zika virus inhibitors (AID 1347160). Also: nearly all actives have a fitted effect of over 55% in size. An outline of the steps: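 Percent inhibition, normalized to uninhibited and enzyme-free controls, is fitted to a 4-parameter Hill equation. Fluorescence change comes from a 15-min cleavage of 1.5 microM bis-peptide Rhodamine110 substrate by 25 nM linked NS2B-NS3 at room temperature.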

The target in assay [7] is Calcium and integrin-binding protein 1 (Homo sapiens) (UniProt Q99828). The experiment in a line: Primary qHTS for Identification of Calcium Integrin Binding Protein 1 (CIB1) Competitor (AID 1508620).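 Also: GST tagged CIB1 binding a fluorescein labelled alphaIIb integrin peptide tracer; top concentration of the series differs between compounds; % is scaled to controls: 0 for no effect and ±100 for the full control effect.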 An outline of the steps:
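Fluorescence polarization competition: CIB1-GST (1 uM final) preincubated with compound 15 min at room temperature, then FITC-labeled alphaIIb peptide (100 nM final) added for another 15 min. Polarization read at Ex 480/Em 540.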

Assay [8] is described as follows: Primary fluorescence-based thiol-reactive (MSTI) qHTS assay for identification of artifact compounds. (AID 1845221). Also: nearly all actives have a fitted effect of over 65% in size. Also: potency is read from the fitted curve at half-maximal effect.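 As to activity change, negative = thiol reactive: thiol-reactive compounds lower the probe fluorescence signal.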 An outline of the steps:
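Probe: MSTI 4 uM, PBS pH 7.4, 2% DMSO. Incubation 1 h, RT, light-protected. Readout fluorescence 525/598 nm.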

The subject of the next assay is C33A. Put plainly: Primary qHTS to identify gynecologic anti-cancer compounds using libraries of approved drugs and bioactive compounds (AID 1345084). Also: nearly all actives have a fitted effect of over 55% in size. Also: potency is read from the fitted curve at half-maximal effect. The note with it: Gynecologic cancer cell panel viability, ATPlite luminescence, 48 h; series mostly up to 57.5 µM. An outline of the steps: as §2
The next assay deals with CASKI. The assay is described as above. The note with it: Gynecologic cancer cell panel viability, ATPlite luminescence, 48 h; series mostly up to 57.5 µM. An outline of the steps: as §2
The test system of the next assay is Es-2. The assay is described as above. The note with it: Gynecologic cancer cell panel viability, ATPlite luminescence, 48 h; series mostly up to 57.5 µM. An outline of the steps: as §2
In a further assay the test system is OV90. Described as above. Conditions: Gynecologic cancer cell panel viability, ATPlite luminescence, 48 h; series mostly up to 57.5 µM. An outline of the steps: as §2

Chain of Glutathione peroxidase 1 (Homo sapiens) (P07203 whole entry, looked up): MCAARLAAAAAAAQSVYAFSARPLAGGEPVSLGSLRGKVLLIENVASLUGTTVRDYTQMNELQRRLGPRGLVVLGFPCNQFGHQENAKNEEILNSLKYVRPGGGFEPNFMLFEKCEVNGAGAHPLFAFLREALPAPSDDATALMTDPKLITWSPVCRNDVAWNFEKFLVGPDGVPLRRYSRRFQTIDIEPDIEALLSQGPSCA
Chain of Phospholipid hydroperoxide glutathione peroxidase GPX4 (Homo sapiens) (P36969 whole entry, looked up): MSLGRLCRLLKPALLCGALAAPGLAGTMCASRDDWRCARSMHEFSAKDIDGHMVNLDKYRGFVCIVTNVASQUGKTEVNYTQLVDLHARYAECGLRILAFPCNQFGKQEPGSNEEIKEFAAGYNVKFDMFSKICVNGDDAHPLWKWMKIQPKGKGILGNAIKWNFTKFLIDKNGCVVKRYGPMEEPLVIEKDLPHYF
Chain of Calcium and integrin-binding protein 1 (Homo sapiens) (Q99828 whole entry, looked up): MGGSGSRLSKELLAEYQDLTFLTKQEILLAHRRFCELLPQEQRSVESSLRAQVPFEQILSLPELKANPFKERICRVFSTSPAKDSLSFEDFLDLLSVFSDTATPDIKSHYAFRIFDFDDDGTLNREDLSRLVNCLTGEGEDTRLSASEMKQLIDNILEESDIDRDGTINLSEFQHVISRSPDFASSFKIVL

On to `CN(C)c1cc2c(cc1Sc1nc3c(N)nccc3n1CCNCC(C)(C)C)OCO2`, for which the Potency in [1] is 459 nM (active) and 662 nM (active); in the assay on CRL-7250, 1.84 µM (active); with HEK293, 0.58 µM (active); in the assay on HaCat it was 0.461 µM (active); with NIH3T3 it was 1.03 µM (active); in the assay with Hek293T it was 1.26 µM (active). The Potency in the assay on PA-1 and in the assay on Tov-21-G was 1.41 µM (active) throughout. Moreover, the Potency result (in [2]; in assay [3]; in [5]; in the assay on Tov112D) was “inactive” in each case. Besides, the call in assay [4] was inactive.

Consider `CO[C@H]1C[C@H](O[C@H]2CC[C@@]3(C)C(=CCC4C3CC[C@]3(C)[C@@H](C5=CC(=O)OC5)CC[C@]43O)C2)O[C@@H](C)[C@@H]1O[C@@H]1O[C@H](CO[C@@H]2O[C@H](CO)[C@@H](O)[C@H](O)[C@H]2O)[C@@H](O)[C@H](O)[C@H]1O` (some centres undefined), for which the Potency entry in [6], in assay [7], in assay [2] and in assay [3] was “inactive” each time. For the same compound, the activity change, negative = inhibition in [4] was 0.797% [at 11.6 µM]. In addition, the activity change, negative = thiol reactive in [8] is 94.1% [at 11.5 µM]. Further, the activity, negative = inhibition in [5] is 3.27% [at 11.6 µM]. Also, the max response with CRL-7250 is -12.8%; with HEK293 it was -7.06%; with HaCat, -7.84%; with NIH3T3, -5.72%. In addition, the activity change, negative = cytotoxicity with C33A is 5.08% [at 11.6 µM]; in the assay on CASKI, 22.6% [at 11.6 µM]; in the assay with Es-2, -0.369% [at 11.6 µM]; in the assay on Hek293T, -20.2% [at 11.6 µM]; with OV90, 5.84% [at 11.6 µM]; in the assay with PA-1 it was 10.4% [at 11.6 µM]. The activity change, negative = cytotoxicity in the assay with Tov-21-G is -1.43% [at 11.6 µM]; in the assay with Tov112D, -28.4% [at 11.6 µM].

Consider `C[C@@H]1C[C@@H](O)[C@]2(O)O[C@@H]3C[C@@]4(C=O)C(CC[C@@H]5C4CC[C@]4(C)[C@@](O)(C6=CC(=O)OC6)CC[C@]54O)C[C@H]3OC2O1` (some centres undefined), for which the Potency result in assay [6], in [7], in [2], in assay [3] and in assay [5] was “inactive” throughout. Besides, the Potency was 709 nM (active) in [1]; 9.22 µM (active) in assay [8]; 0.796 µM (active) with CRL-7250; 1.12 µM (active) with HEK293; 5.02 µM (active) in the assay on HaCat; 2.82 µM (active) in the assay on C33A. Further, the Potency is 3.55 µM (active) in the assay on Es-2, 3.16 µM (active) with Hek293T, 1.78 µM (active) in the assay on Tov-21-G and 0.891 µM (active) with Tov112D. In assay [4], the outcome is “inactive [at 25.7 µM]”. Moreover, the max response in the assay on NIH3T3 was -15.7%.

Consider `N#Cc1ccc([C@H]2CCCC[C@H]2O)cc1C(F)(F)F`, for which the Potency result in [6], in assay [7], in assay [1], in assay [2], in assay [3] and in assay [8] was “inactive” each time. The Potency result (in assay [5]; with C33A; in the assay with CASKI; in the assay with Es-2; with Hek293T; in the assay on OV90) was “inactive” in each case. The Potency entry in the assay on PA-1, in the assay with Tov-21-G and in the assay on Tov112D was “inactive” in each case. Further, the compound was classed as inactive in assay [4]. Besides, the max response in the assay on CRL-7250 is 1.6%; in the assay with HEK293, -11%; with HaCat, -7.91%; in the assay on NIH3T3, -1.88%.

With `CC[C@H](C)[C@H](NC(=O)[C@H]1CCCCN1C)C(=O)N(COC(=O)CC(C)C)[C@H](C[C@@H](OC(C)=O)c1nc(C(=O)N[C@@H](Cc2ccc(O)cc2)C[C@H](C)C(=O)O)cs1)C(C)C`, in assay [6], the outcome is “inactive [at 1.3 µM]”. Moreover, the activity change, negative = inhibition in [7] was 1.44% [at 2.24 µM]; in assay [3], -13.5% [at 1.09 µM]; in [4], -4.53% [at 1.03 µM]. The Potency in [1] was 1.1 nM (active); in the assay with CRL-7250, 0.0047 µM (active); in the assay with HEK293, 0.0004 µM (active); in the assay on NIH3T3, 0.0012 µM (active); in the assay on Es-2 it was 0.0083 µM (active); with Tov-21-G, 0.0052 µM (active). In addition, in the assay with Tov112D, the Potency is 0.0041 µM (active). Also, the activity, negative = inhibition was -5.19% [at 1.09 µM] in assay [2] and 2.85% [at 1.03 µM] in assay [5]. Further, the activity change, negative = thiol reactive in assay [8] was 28.3% [at 1.02 µM]. Also, in the assay with HaCat, the max response is -10.6%.
